In PubChem BioAssay AID1565 (Sanford-Burnham Center for Chemical Genomics, 2009) one finds inhibition data, which are given here for 96 compounds.

In all, about 290,000 compounds went through this assay and about 3,200 (1.1%) were called active. The list comes from a sample in which actives are over-represented; it also holds similar structures and randomly drawn compounds. A number with no mark means an inactive call. No stated cut-off is given here; in the data, active means inhibition above about 60%; inactive means the rest.

In this assay the target is Phosphoethanolamine/phosphocholine phosphatase (Homo sapiens) (UniProt Q8TCT1). As to the kind of experiment: PubChem AID 1565. Particulars: recombinant PHOSPHO1, absorbance phosphatase assay; at 13.3 µM; active compounds read high.
Sequence of Phosphoethanolamine/phosphocholine phosphatase (Homo sapiens) (Q8TCT1 whole entry, looked up): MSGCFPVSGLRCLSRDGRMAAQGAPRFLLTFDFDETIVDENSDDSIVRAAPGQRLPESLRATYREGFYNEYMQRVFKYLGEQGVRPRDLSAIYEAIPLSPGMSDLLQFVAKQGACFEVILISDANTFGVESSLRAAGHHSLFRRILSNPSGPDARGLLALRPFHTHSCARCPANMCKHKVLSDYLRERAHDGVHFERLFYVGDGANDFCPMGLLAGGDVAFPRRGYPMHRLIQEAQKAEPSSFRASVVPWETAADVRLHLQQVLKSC
As for `COc1cccc(CNC(=O)c2nnn(CC(=O)Nc3cc(C)ccc3C)c2N)c1`, the inhibition was 37.5%.

Take `Cn1c(CNC(=O)c2ccccc2F)nnc1SCc1ccc(F)cc1`: the inhibition was 15.9%.

Consider `Cc1c(Cl)cccc1NC(=O)CCC(=O)N/N=C/c1ccco1`, for which the inhibition is 32.7%. Consider `O=C(c1ccc(CS(=O)(=O)c2ccccc2)o1)N1CCN(c2ccccc2)CC1`, for which the inhibition was 2.1%. As for `CCCCCC(O)(CCN1CCCCC1)c1ccccc1` (stereo unspecified), the inhibition is 43.7%. Then `C/C(=N\N(C)C)c1ccc(OCCOc2ccc([N+](=O)[O-])cc2)cc1`, with 23.7%.

For `C=CCn1c(SCc2ccc(Cl)c(Cl)c2)nnc1C(CO)NC(=O)c1ccc(OC)cc1` (stereo unspecified), the inhibition is -16.9%. To `O=C(c1ccc(OC2CCN(Cc3ccccn3)CC2)cc1)N1CCCCCC1` belongs 32.8%; to `CC(C)(C)SCCSC1=CC(=O)CC(c2ccccc2)C1` (stereo unspecified), 14.1%.

As to `Cc1cc(OCc2cc(C(=O)NCc3cc(C(C)C)no3)no2)cc(C)c1Cl`, the inhibition is 22.6%.

Regarding `Nc1nc(-c2ccccc2)cc(-c2ccccc2)n1`, the inhibition was 19.2%. To `O=c1c2ccccc2nnn1CSc1nnnn1-c1ccccc1` belongs 8%; to `CCc1ccc(N(CC(=O)NCc2cccnc2)S(=O)(=O)c2ccccc2)cc1`, 4.5%; to `O=C(Nc1ccc(Cl)c(Cl)c1)N1CC=C(c2ccccc2)CC1`, 61.1% (active).

For `O=C(COc1ccc(Cl)cc1Cl)N/N=C/c1ccccn1`, the inhibition was 61% (active). To `Cc1ccccc1OCC(=O)NNC(=O)c1cc(S(=O)(=O)N(C)C)ccc1N1CCCC1` belongs 33.4%; to `NC(=O)COc1ccc2c3c(c(=O)oc2c1)CCCCC3`, 18%. To `Cc1ccccc1-c1n[nH]c(=S)n1C` belongs -137%. Then `O=S1(=O)CCOC[C@H](CC2CCCCC2)N1Cc1ccc(F)cc1`, with 4%. Turning to `O=C(CSc1nnc(-c2cccnc2)n1Cc1ccco1)c1ccc(Cl)cc1`, the inhibition was 79.6% (active).

Turning to `CCCCNC(=O)CSc1nc2ccc(NC(=O)CSc3nnc(COc4ccccc4C)n3C)cc2s1`, the inhibition was 74.2% (active). On to `COc1cccc(NC(=O)CCc2nnc3ccc(N4CCC(C)CC4)nn23)c1`, for which the inhibition is -8.3%.

For `CC(=O)N1CCC(C(=O)OCc2ccc(Cl)cc2)(c2ccccc2)CC1`, the inhibition is 40%. On to `CCOC(=O)CNC(=O)CSc1nnc(COc2ccc(Cl)cc2)n1CC`, for which the inhibition is 95.8% (active). Turning to `O=S(=O)(NC(=S)Nc1ccccc1)c1ccc(F)cc1`, the inhibition is -122%. For `Cc1cccc(C)c1NC(=O)C(Cl)C(=O)c1ccccc1` (stereo unspecified), the inhibition is 20%.

Regarding `COc1ccc(-c2nnc(SCc3cccnc3)o2)cc1`, the inhibition is -4.4%.

With `O=C(Nc1cn(-c2ccccc2)nc1-c1ccccc1)c1ccccc1`, the inhibition is -2.5%. Then `CCS(=O)(=O)NCCc1ccc(OC)c(OC)c1`, with -2.4%. Then `COc1ccc(S(=O)(=O)NCC(=O)NC2CC2)cc1OC`, with 27.6%; and `Cc1cc(=O)[nH]c(SCC(N)=O)c1C#N`, with -7.4%; and `O=C(O)c1[nH]c2ccccc2c1C(c1cccc(O)c1)c1c(C(=O)O)[nH]c2ccccc12`, with 14.1%. To `Cc1ccc(S(=O)(=O)Cc2cc(-c3ccc(Cl)cc3)no2)cc1` belongs 65.8% (active); to `Cc1ccc(-c2n[nH]c(=S)n2/N=C/c2cc3c(cc2[N+](=O)[O-])OCO3)cc1`, 99.7% (active); to `Cc1ccc(OCCCC(=O)NC(C)c2ccccc2)c(C)c1` (stereo unspecified), 48.4%. Consider `CCOC(=O)c1ccc(NC(=O)CSc2nnc(COc3ccccc3OC)n2C)cc1`, for which the inhibition was 6.3%. To `C=CCn1c(-c2ccc3[nH]c(C)c(C)c3c2)n[nH]c1=S` belongs 98.8% (active); to `Cc1ccc(NC(=O)CCNS(=O)(=O)c2ccc3c(c2)oc(=O)n3C)cc1C`, -21.8%; to `Cc1cc(NC(=O)Nc2c[nH]c(=O)[nH]c2=O)ccc1Br`, 32.6%.

As to `COC(=O)C1=C(C)NC(=O)/C1=C/c1ccc(CNS(=O)(=O)c2ccc(C)cc2)o1`, the inhibition was 41.2%.

For the compound `COc1ccc(C(=O)NCCn2nc(C)cc2C)cc1OC1CCN(C(C)=O)CC1`, the inhibition was 19.2%. To `Cc1nnc(SCC(=O)NNC(=O)c2ccc(Cl)cc2)n1CC1CCCO1` (stereo unspecified) belongs 14.8%; to `Cc1ccc(C(=O)CSc2nnc(Cn3nnc4ccccc43)n2C)cc1`, -7.4%. To `C(=C\c1ccccc1)/CSc1nnc(-c2cccnc2)n1Cc1ccco1` belongs 70.5% (active); to `S=c1[nH]nc(CSCc2ccc(Cl)cc2Cl)n1-c1ccccc1`, 34.7%; to `COc1ccc(C(=O)NNC(=S)NC(=O)c2ccccc2)cc1`, 19.1%.

Consider `O=C(Cn1nnc2ccccc2c1=O)NCc1ccc(Cl)cc1`, for which the inhibition was 62.9% (active). Regarding `O=C(NC(c1ccccc1)c1ccccc1)N1CCN(CCO)CC1`, the inhibition is -22.1%. For the compound `Cc1noc(C)c1CSCC(=O)N(CCC(C)C)c1c(N)n(Cc2ccccc2)c(=O)[nH]c1=O`, the inhibition was 9.8%. Turning to `Cc1ccc(-c2csc3nnc(SCC(=O)NCc4ccco4)n23)cc1`, the inhibition is 17.6%. With `CCOC(=O)N1CCN(CC(=O)Nc2ccc(F)cc2)CC1`, the inhibition is 60.1% (active).

Regarding `CCCCSc1nnc2c(n1)OC=Nc1ccccc1-2`, the inhibition was 60.8% (active). Then `CC(=O)c1cc(C#N)c(SCC(=O)C(C)(C)C)nc1C`, with 75.8% (active).

For the compound `c1nnc2c3c4c(sc3ncn12)CCC4`, the inhibition is 0.9%.

On to `O=C(CSc1nnc(-c2cccs2)n1Cc1ccccc1)N1CCc2ccccc2C1`, for which the inhibition was 78.3% (active).

As to `Cc1cnc(NC(=O)c2ccc(Cl)nc2)s1`, the inhibition was -16.6%. Take `CN(C)c1cccc(C(=O)N2CCC(n3nccc3NC(=O)C3CCOC3)CC2)c1` (stereo unspecified): the inhibition was 27.6%. As to `Cc1ccc(OCC(=O)NCCCNC(=O)c2ccco2)cc1C`, the inhibition was 16%. Then `CCCCn1c(SCc2ncc(-c3ccccc3)o2)nc2cc(S(N)(=O)=O)ccc21`, with 75.4% (active); and `Cc1cccc(NC(=O)c2cccc(C(=O)Nc3cccc(C)c3C)n2)c1C`, with 14.9%; and `C=CCn1c(CNS(=O)(=O)c2ccc(Br)cc2)nnc1SC`, with 38.1%. For `O=C(Nc1cccc(Cl)c1Cl)c1ccccc1NC(=O)C1CC=CCC1C(=O)O` (stereo unspecified), the inhibition was 12.3%.

Consider `COc1ccc(OCc2n[nH]c(=S)n2N)cc1`, for which the inhibition was 70.9% (active).

Take `O=C1NC(c2ccncc2)Nc2sc3c(c21)CCCC3` (stereo unspecified): the inhibition was 97.6% (active).

Regarding `O=C(Cn1ncc2c3ccccc3n(Cc3ccccc3)c2c1=O)NCCCN1CCOCC1`, the inhibition was 57.9%.

`Cc1cc(=O)oc2c3c(cc(OCC(=O)NCc4ccccn4)c12)OC(C)(C)CC3`: the inhibition is 34.3%. Then `CCn1c(SCC(=O)NCc2ccco2)nnc1-c1ccc(N)cc1`, with 42.7%; and `Cc1ccc(NC(=O)COC(=O)C2C3CC4OC(=O)C2C4C3)cc1Cl` (stereo unspecified), with 23.2%.

With `COCCNC(=O)NC(=O)COC(=O)C1(c2ccc(Cl)cc2)CC1`, the inhibition is 62.9% (active).

For `CS(=O)(=O)c1ccc(-c2nnn(CC(=O)Nc3ccc4c(c3)OCCO4)n2)cc1`, the inhibition is 11%. Then `O=C(O)c1cccc(N2C(=O)Nc3ccccc3N2O)c1`, with 8.3%; and `O=C(/C=C/c1cccc(C(F)(F)F)c1)N1CCN(c2ccccn2)CC1`, with 23.3%; and `Cc1cccc(N(C)C(=O)c2cc(S(=O)(=O)N3CCCCC3)c[nH]2)c1`, with 25.4%. As for `C=CCN1CN(S(=O)(=O)c2ccc(OC)cc2)c2nc3ccccc3nc21`, the inhibition was 4.7%. As to `CCCCC(=O)Nc1nc(C)c(-c2csc(Nc3ccc(Cl)cc3)n2)s1`, the inhibition is 28.7%. Turning to `O=C(Nc1ccc(C(=O)O)cc1)/C(=C\c1ccccc1)NC(=O)c1ccc(Br)cc1`, the inhibition is 25%. To `CN1C/C(=C/c2cccs2)C(=O)/C(=C\c2cccs2)C1` belongs 16.1%. To `NS(=O)(=O)c1ccc(CCNC(=O)Nc2ccc(Cl)cc2)cc1` belongs 14.1%. To `Cc1nnc(SCC(=O)N2CCN(c3ccccc3)CC2)n1-c1ccccc1` belongs 68.4% (active); to `COc1cccc(CNC(=O)C2CCCN(c3ncnc4c3nc3n4CCCCC3)C2)c1` (stereo unspecified), -55.9%; to `CCCCCN(C(=O)CCC(=O)OCC(=O)NCc1ccc(OC)cc1)c1c(N)n(CCCC)c(=O)[nH]c1=O`, 36.6%. As to `CCc1cc(-c2n[nH]c(=S)n2CC(C)C)cs1`, the inhibition was -17%. Take `COc1cccc(/C=N/Nc2ncc(C(F)(F)F)cc2Cl)c1O`: the inhibition was -8.9%. `COc1ccc(NC(=O)CSc2nnc(-c3cccs3)n2Cc2ccco2)cc1OC`: the inhibition was 19.4%. To `O=C(N/N=C\c1cccnc1)c1cc(-c2ccccc2)nc2c(Cl)cccc12` belongs 9%; to `OC(CNCCc1ccc(Cl)cc1Cl)COc1ccccc1` (stereo unspecified), 46.3%. For the compound `Cc1ccc(S(=O)(=O)N2CCN(C(=O)N3CCOCC3)CC2)c(C)c1`, the inhibition is -7.3%. On to `O=C(CSc1nnc2c(n1)[nH]c1ccccc12)NC1CCCCC1`, for which the inhibition was 3.6%. `COc1cccc(CNC(=O)Cn2c(=O)oc3cc(S(=O)(=O)N4CCCCC4)ccc32)c1`: the inhibition is 22.6%. As for `COc1ccc(OCCC(=O)c2ccc(OC)cc2)cc1`, the inhibition was 20%. As for `COc1ccc(Cc2nnc(SCC(=O)c3cccc([N+](=O)[O-])c3)n2C)cc1`, the inhibition is 76.3% (active). To `CN(C(=O)CCN1C(=O)/C(=C/c2ccccc2F)SC1=S)C1CCS(=O)(=O)C1` (stereo unspecified) belongs 52.6%. Turning to `CCOc1ccc(C(C(=O)NCCOC)N(CCOC)C(=O)CCC(=O)Nc2ccccn2)cc1` (stereo unspecified), the inhibition was 1.5%. For the compound `COc1ccc(CCNC(=O)CN2C(=O)CCSc3ccccc32)c(OC)c1`, the inhibition is 6.9%. Consider `CC(=O)Oc1ccc2c(=O)oc(-c3ccc([N+](=O)[O-])cc3)nc2c1`, for which the inhibition was 35.6%. Consider `Cc1cccnc1CCNC(=O)C1CCC(=O)N(Cc2cccc(F)c2)C1` (stereo unspecified), for which the inhibition was 24%.

Broadly, the inhibition is the change of the read-out against control, counted positive when it falls.
